# Data published in the supplement of paper PMC10037445.
# The full ranking holds about 2,900 compounds; the median of “NF-kB SEAP reporter activity, fold change vs agonist alone” is about 0.99, and the highest 2% start at about 2.6. The sample holds the highest values, similar compounds and a random draw of the others, so the mix is not that of the screen.
# How the values were obtained:
# [1] = system: RAW-Dual; test: NF-kB SEAP reporter activity, fold change vs agonist alone; cytotoxicity flag (confluency mask): not cytotoxic; higher = enhanced NF-kB activity
# Method in brief: (§1)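 After 50 nL of library stock was delivered by pin tool to RAW-Dual macrophages (50,000 cells/well, DMEM, 384-well plates), a PRR agonist was added 1 h later and the plates were kept at 37 °C, 5% CO2. Twenty hours later, IRF was read from supernatant by QuantiLuc luminescence and NF-κB by QuantiBlue absorbance at 620 nm. Reporter activity is stated as fold change over agonist-alone wells. Wells with IncuCyte confluency under 70% of agonist controls in both mask sets were counted as cytotoxic.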
# [2] = system: RAW-Dual; test: NF-kB SEAP reporter activity, fold change vs agonist alone; higher = enhanced NF-kB activity; settings: library stock concentration (final ~1000-fold dilution): 10 mM
# Method in brief: as §1
# [3] = system: RAW-Dual; test: NF-kB SEAP reporter activity, fold change vs agonist alone; cytotoxicity flag (confluency mask): cytotoxic (confluency <70% of control); higher = enhanced NF-kB activity
# Method in brief: as §1
# [4] = agonist: ODN 1826 (TLR9) 0.5 ug/mL
# [5] = agonist: Pam2CSK4 (TLR2/6) 0.1 ug/mL
# [6] = agonist: Pam3CSK4 (TLR2/1) 0.1 ug/mL
# [7] = cytotoxicity flag (confluency mask): not cytotoxic, agonist: Imiquimod (TLR7) […]
# [8] = cytotoxicity flag (confluency mask): not cytotoxic, agonist: MPLA (TLR4) […]
# [9] = cytotoxicity flag (confluency mask): cytotoxic (confluency <70% of control), agonist: Imiquimod (TLR7) […]
# [10] = cytotoxicity flag (confluency mask): cytotoxic (confluency <70% of control), agonist: MPLA (TLR4) […]
compound,measurement,setting,value
CC(=O)OC1(C(C)=O)CCC2C3C=C(C)C4=CC(=O)CCC4(C)C3CCC21C (stereo not given) (library stock concentration (final ~1000-fold dilution): 10 mM),NF-kB SEAP reporter activity,[1]; agonist: LPS (TLR4) 0.1 ug/mL,0.908
same,NF-kB SEAP reporter activity,[1]; [4],1.22
same,NF-kB SEAP reporter activity,[1]; [5],1.13
same,NF-kB SEAP reporter activity,[1]; [6],1.27
CC(=O)OC1(C(C)=O)CCC2C3C=C(C)C4=CC(=O)CCC4(C)C3CCC21C (stereo not given),NF-kB SEAP reporter activity,[2]; [7],1.21
same,NF-kB SEAP reporter activity,[2]; [8],1.14
O=C(NC1=CC(=O)[C@@H]2O[C@@H]2[C@@H]1O)c1ccccc1O,NF-kB SEAP reporter activity,[2]; [7],0.849
same,NF-kB SEAP reporter activity,[2]; [8],0.949
O=C(NC1=CC(=O)[C@@H]2O[C@@H]2[C@@H]1O)c1ccccc1O (library stock concentration (final ~1000-fold dilution): 10 mM),NF-kB SEAP reporter activity,[1]; agonist: LPS (TLR4) 0.1 ug/mL,0.954
same,NF-kB SEAP reporter activity,[1]; [4],0.718
same,NF-kB SEAP reporter activity,[1]; [5],0.356
same,NF-kB SEAP reporter activity,[1]; [6],0.314
CS(=O)(=O)O.O=C(OC1CC2CC3CC(C1)N2CC3=O)c1c[nH]c2ccccc12 (stereo not given) (library stock concentration (final ~1000-fold dilution): 10 mM),NF-kB SEAP reporter activity,[1]; agonist: LPS (TLR4) 0.1 ug/mL,0.646
same,NF-kB SEAP reporter activity,[1]; [4],0.571
same,NF-kB SEAP reporter activity,[1]; [5],0.906
same,NF-kB SEAP reporter activity,[1]; [6],0.497
CS(=O)(=O)O.O=C(OC1CC2CC3CC(C1)N2CC3=O)c1c[nH]c2ccccc12 (stereo not given),NF-kB SEAP reporter activity,[2]; [7],0.712
same,NF-kB SEAP reporter activity,[2]; [8],0.75
CCNC(=O)C#Cc1ccc2c(c1)NC(=O)/C2=C(\Nc1ccc(CN(C)C)cc1)c1ccccc1 (library stock concentration (final ~1000-fold dilution): 10 mM),NF-kB SEAP reporter activity,[3]; agonist: LPS (TLR4) 0.1 ug/mL,0.241
same,NF-kB SEAP reporter activity,[3]; [4],0.173
same,NF-kB SEAP reporter activity,[3]; [5],0.074
same,NF-kB SEAP reporter activity,[3]; [6],0.121
CCNC(=O)C#Cc1ccc2c(c1)NC(=O)/C2=C(\Nc1ccc(CN(C)C)cc1)c1ccccc1,NF-kB SEAP reporter activity,[2]; [9],0.134
same,NF-kB SEAP reporter activity,[2]; [10],0.297
CCN(CC)CCOc1ccc(Nc2ncc3cc(-c4c(Cl)cccc4Cl)c(=O)n(C)c3n2)cc1 (library stock concentration (final ~1000-fold dilution): 10 mM),NF-kB SEAP reporter activity,[3]; agonist: LPS (TLR4) 0.1 ug/mL,0.238
same,NF-kB SEAP reporter activity,[3]; [4],0.236
same,NF-kB SEAP reporter activity,[3]; [5],0.0747
same,NF-kB SEAP reporter activity,[3]; [6],0.145
C=CC(=O)Nc1cccc(Sc2nc(Nc3ccc(N4CCN(C)CC4)cc3)ncc2Cl)c1,NF-kB SEAP reporter activity,[2]; [7],0.33
same,NF-kB SEAP reporter activity,[2]; [8],0.408
Cc1cnc(Nc2ccc(N3CCN(C)CC3)cc2)nc1Nc1cccc(S(=O)(=O)NC(C)(C)C)c1,NF-kB SEAP reporter activity,[2]; [7],1.01
same,NF-kB SEAP reporter activity,[2]; [8],0.945
C=CCn1c(=O)c2cnc(Nc3ccc(N4CCN(C)CC4)cc3)nc2n1-c1cccc(C(C)(C)O)n1 (library stock concentration (final ~1000-fold dilution): 10 mM),NF-kB SEAP reporter activity,[3]; agonist: LPS (TLR4) 0.1 ug/mL,0.933
same,NF-kB SEAP reporter activity,[3]; [4],0.203
same,NF-kB SEAP reporter activity,[3]; [5],0.914
same,NF-kB SEAP reporter activity,[3]; [6],1.07
Cc1cnc(Nc2ccc(OCCN3CCCC3)cc2)nc1Nc1cccc(S(=O)(=O)NC(C)(C)C)c1 (library stock concentration (final ~1000-fold dilution): 10 mM),NF-kB SEAP reporter activity,[3]; agonist: LPS (TLR4) 0.1 ug/mL,4.34
same,NF-kB SEAP reporter activity,[3]; [4],1.22
same,NF-kB SEAP reporter activity,[3]; [5],2.05
same,NF-kB SEAP reporter activity,[3]; [6],3.55
C=CC(=O)Nc1cccc(Sc2nc(Nc3ccc(N4CCN(C)CC4)cc3)ncc2Cl)c1 (library stock concentration (final ~1000-fold dilution): 10 mM),NF-kB SEAP reporter activity,[1]; agonist: LPS (TLR4) 0.1 ug/mL,0.254
same,NF-kB SEAP reporter activity,[1]; [4],0.205
same,NF-kB SEAP reporter activity,[1]; [5],0.0814
same,NF-kB SEAP reporter activity,[1]; [6],0.268
Cc1cnc(Nc2ccc(OCCN3CCCC3)cc2)nc1Nc1cccc(S(=O)(=O)NC(C)(C)C)c1,NF-kB SEAP reporter activity,[2]; [9],3.13
same,NF-kB SEAP reporter activity,[2]; [10],2.73
CCN(CC)CCOc1ccc(Nc2ncc3cc(-c4c(Cl)cccc4Cl)c(=O)n(C)c3n2)cc1,NF-kB SEAP reporter activity,[2]; [9],0.492
same,NF-kB SEAP reporter activity,[2]; [10],0.332
C=CCn1c(=O)c2cnc(Nc3ccc(N4CCN(C)CC4)cc3)nc2n1-c1cccc(C(C)(C)O)n1,NF-kB SEAP reporter activity,[2]; [9],1.14
same,NF-kB SEAP reporter activity,[2]; [10],0.798
